The whole screen tested about 96,000 compounds, of which about 20,000 (21%) were called active. These entries were drawn from the full list. A number with no mark means an inactive call.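 How the source made its calls: active means CYP2C19 inhibition above a set limit at 5 µM in the primary screen (cut at about 50% in these data); inactive means the rest.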

In the assay the target is Cytochrome P450 2C19 (Homo sapiens) (UniProt P33261). Description: blockers of cytochrome P450 2C19 activity – biochemical, luminescence, ADME assay, primary screen (AID 778).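 Further: plate controls were negative control wells for no effect and 2.5 mM tranylcypromine positive control for full effect.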 The conditions noted are these: CYP2C19 Supersomes, luciferin-H EGE luminescence, 30 min; at 5 µM; active compounds read high.
Chain of Cytochrome P450 2C19 (Homo sapiens) (P33261 whole entry, looked up): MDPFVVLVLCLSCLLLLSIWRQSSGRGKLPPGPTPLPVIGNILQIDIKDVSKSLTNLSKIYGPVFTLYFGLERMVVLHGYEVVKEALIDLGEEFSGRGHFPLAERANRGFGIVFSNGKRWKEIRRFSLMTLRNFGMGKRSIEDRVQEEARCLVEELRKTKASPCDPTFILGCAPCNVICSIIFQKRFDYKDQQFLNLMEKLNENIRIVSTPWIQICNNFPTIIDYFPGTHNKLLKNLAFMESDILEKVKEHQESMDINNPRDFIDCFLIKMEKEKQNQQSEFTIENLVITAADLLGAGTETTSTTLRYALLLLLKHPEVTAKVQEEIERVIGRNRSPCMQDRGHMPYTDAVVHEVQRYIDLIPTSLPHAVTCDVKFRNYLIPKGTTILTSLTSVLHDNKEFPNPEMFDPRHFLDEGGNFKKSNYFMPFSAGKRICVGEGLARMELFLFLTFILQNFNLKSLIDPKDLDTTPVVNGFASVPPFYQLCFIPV
Regarding `CCCCC(=O)N1CC2(C)CN(C(=O)CCCC)CC(C)(C1)C2=O`, the inhibition was -1.6%.

Turning to `O=C(CCN1C(=O)c2ccccc2C1=O)Nc1ccncc1`, the inhibition was 36.2%.

In the case of `CN1CCN(CC(=O)Nc2sc3c(c2C#N)CCC(C(C)(C)C)C3)CC1` (stereo not given), the inhibition was 26.1%.

On to `CCOC(=O)c1[nH]cnc1C(=O)NC1CCCCC1`, for which the inhibition is 18.3%.

Take `Nc1nnnn1/N=C/c1cccs1`: the inhibition was 1.7%.

Turning to `CCOC(=O)N1CCN(Cc2nc3c(c(=O)n(C)c(=O)n3C)n2Cc2ccccc2)CC1`, the inhibition is 30%.

For the compound `Nc1nc(SCCOc2ccccc2)n[nH]1`, the inhibition is 28.3%.

In the case of `COc1ccc(CCNC(=O)C2CCN(c3nn4c(=O)cc(C)nc4s3)CC2)cc1OC`, the inhibition was -7%.

Regarding `CCN(CC)Cc1cc(C(C)=O)ccc1O`, the inhibition is -2.4%.

In the case of `COCCn1nnnc1CN1CCC(NC(=O)Nc2cccc(OC)c2)CC1`, the inhibition is -0.3%.

As to `CSCc1cc(N2CCOCC2)nc(SCc2ccc(Cl)cc2Cl)n1`, the inhibition was 50.8% (active).

Turning to `CCOc1ccc(-c2nc(C)sc2CC(=O)O)cc1`, the inhibition is 12.3%.

With `Cc1cc(C(=O)Nc2ccccc2N2CCOCC2)c2ccccc2n1`, the inhibition is 29.8%.

For the compound `CCCCC(=O)Nc1cc(C)c2c(=O)oc3ccccc3c2n1`, the inhibition was 16.3%.

With `CC(C)N(C(=O)Cn1c(SCC(=O)N2CCN(c3ccccc3)CC2)nc2ccccc21)C(C)C`, the inhibition was 6.9%.

As to `CCOC(=O)c1cnc(SCc2nc(N)nc(Nc3ccc(OC)cc3)n2)nc1N`, the inhibition is 21.6%.

With `N=c1c2c3c(sc2ncn1CCCN1CCOCC1)CCCCC3`, the inhibition was 7.8%.

Consider `CCCn1c(C(Cc2ccccc2)NC(=O)COC)nc2ccccc21` (stereo not given), for which the inhibition was 90.2% (active).

Take `Cc1ccc(OS(=O)Nc2cccc3nccnc23)cc1` (stereo not given): the inhibition was 38.8%.

For the compound `N/C(=N\OC(=O)CCc1ccccc1)c1ccc(Cl)cc1`, the inhibition was -1.3%.

Turning to `CN1C(=O)c2ccc(NC(=O)c3c(F)c(F)c(F)c(F)c3F)cc2C1=O`, the inhibition was -11.8%.

As for `CC1CCC2(CC1)NC(=O)N(CC(=O)c1cccn1C)C2=O` (stereo not given), the inhibition is 9.9%.

`CCSc1nc(C)nc2c1oc1ccccc12`: the inhibition was 15.2%.

For `C[C@H](NC(=O)OC(C)(C)C)c1nnc(SCC(N)=O)o1`, the inhibition was 49.9%.

Take `COCc1[nH][nH]c(=O)c1C=Nc1ccc(F)cc1F`: the inhibition is -10.3%.

For `CSc1nnc2c(n1)OC(c1cn(C)c3ccccc13)N(C(C)=O)c1ccccc1-2` (stereo not given), the inhibition is 0.8%.

For the compound `Cc1ccc(S(=O)(=O)Cn2nnnc2CN2CCN(Cc3ccc4c(c3)OCO4)CC2)cc1`, the inhibition is 24.5%.

For the compound `COC(=O)NC1(C(F)(F)F)NC(=O)N(C2CCCCC2)C1=O` (stereo not given), the inhibition was 7.3%.

As to `Cc1cc(NCc2ccco2)n2c(nc3ccccc32)c1C#N`, the inhibition was 0.2%.

With `O=C(OCC(=O)N1CCCC1)c1ccco1`, the inhibition is 0.8%.

`CCCC(=O)Nc1ccc(C(=O)NCCCn2ccnc2)cc1`: the inhibition was 52.2% (active).

For the compound `CCCSc1nsc(N)n1`, the inhibition was 15.5%.

Turning to `CCOCCCN1C(=O)CN(C2CCCCC2)C(=O)C1c1ccc(OCC)c(OC)c1` (stereo not given), the inhibition was 0.6%.

For the compound `Cc1cccc(NC(=O)COc2ccc(Br)cc2C)n1`, the inhibition was 5%.

Consider `Cc1ccc2c(c1)C(O)(CC(=O)c1cccnc1)C(=O)N2` (stereo not given), for which the inhibition is 10.2%.

In the case of `CCCc1ccc(-c2csc(NC(=O)Cc3cccs3)n2)cc1`, the inhibition was 28%.

For the compound `CSc1sc(C)cc1C1C(C#N)=C(N)N(c2cccnc2)C2=C1C(=O)CCC2` (stereo not given), the inhibition was 29.4%.

Turning to `CSc1nc2ccc(S(=O)(=O)N3CCc4ccccc43)cc2s1`, the inhibition was 47.8%.

For `Cc1ccnc(N2CCN(C(=O)CSc3nc4ccccc4nc3N3CCCCC3)CC2)c1`, the inhibition is 79.1% (active).

Take `CCOC(=O)C1CCN(C(=O)C2CCN(S(=O)(=O)CC)CC2)CC1`: the inhibition was -18.2%.

As for `Cc1ccccc1N/N=C/c1ccc(N2CCOCC2)cc1`, the inhibition is 23.7%.

As for `COC(=O)c1ccc(NC(=O)CSc2nnc(-c3ccncc3)n2C)cc1`, the inhibition was 54.6% (active).

Consider `Cc1cc(C)c2[nH]c(=O)c(C(c3nnnn3Cc3ccc4c(c3)OCO4)N3CCCC3)cc2c1` (stereo not given), for which the inhibition was 68.4% (active).

Regarding `CCOC(=O)c1csc(NC(=O)c2ccc(S(=O)(=O)N3CCCC3)cc2)n1`, the inhibition is -7%.

Regarding `Clc1ccccc1-c1cc(COc2ccc3ccccc3c2)no1`, the inhibition was 3.1%.

`Cc1cccc(Cn2c(N3CCN(c4ccccc4)CC3)nc3c2c(=O)n(C)c(=O)n3C)c1`: the inhibition was 72.8% (active).

Regarding `CC(=O)c1ccc(-n2nnnc2SCC(=O)N2CCN(C(=O)c3ccco3)CC2)cc1`, the inhibition is -3.8%.

With `O=C(NCC1CCCO1)/C(=C\c1ccco1)NC(=O)c1ccccc1` (stereo not given), the inhibition was -11.9%.

Regarding `O=C(Cc1ccc(-n2c(=O)c3sccc3n(Cc3ccc(F)cc3)c2=O)cc1)NCc1ccco1`, the inhibition is 49.5%.

`CN1/C(=c2/s/c(=C3/C(=O)N(c4ccccc4)NC3=Nc3ccccc3)n(C)c2=O)C(C)(C)c2ccccc21`: the inhibition is 38.5%.

With `NNC(=O)C1CCCn2c1nc1sc3c(c1c2=O)CCCC3` (stereo not given), the inhibition is 12.4%.

For the compound `Cn1cnc([N+](=O)[O-])c1Sc1ccccc1`, the inhibition is 30.3%.

With `O=C(CN1CCN(S(=O)(=O)c2ccc(F)cc2)CC1)Nc1ccccc1F`, the inhibition was 57.1% (active).

As for `CN(C)c1ccc(-n2cccc2/C=C2/SC(=Nc3ccc(F)cc3)NC2=O)cc1`, the inhibition is 2.9%.

In the case of `CCN(CC)c1ccc2oc(=O)c(C)nc2c1`, the inhibition was 18.7%.

For the compound `COc1ccc(-n2c(SC)nc(O)cc2=O)cc1`, the inhibition was 5.6%.

As for `Cc1cc(=O)[nH]c(SCc2cc(Cl)ccc2OC(F)F)n1`, the inhibition is 29%.

For `O=C(NCc1cccnc1)c1ccc(CS(=O)(=O)c2ccc(Br)cc2)o1`, the inhibition is 100% (active).

In the case of `COC(=O)CN1C(C)=Nc2ccc(Br)cc2C1c1ccccc1` (stereo not given), the inhibition was 43.4%.

As to `O=S(=O)(/C=C/c1ccccc1)NCCc1ccccn1`, the inhibition is 53.8% (active).

On to `COC(=O)c1cc(NC(=O)C2C3C=CC(C3)C2C(=O)O)cc(C(=O)OC)c1` (stereo not given), for which the inhibition was 2.5%.

As for `O=C(CSc1nc(-c2ccco2)cc(C(F)(F)F)n1)NCc1cccs1`, the inhibition is 8.5%.

Regarding `Cc1cc(C)nc(SCc2ccccc2C#N)n1`, the inhibition was 50.2% (active).

`CC1(N2CCOCC2)CC2(O)C(=[N+]1[O-])CCc1nonc12` (stereo not given): the inhibition is 21.6%.

On to `Cn1c(SCC(=O)Nc2cccc(NC(=O)c3cccs3)c2)nnc1-c1ccncc1`, for which the inhibition was 54% (active).

For the compound `CCC(C)OC(=O)C(C)Oc1ccc(-c2ccccc2)cc1` (stereo not given), the inhibition is 0.6%.

For `COc1ccc(OC)c(N=Cc2c(O)[nH]c3ccccc23)c1`, the inhibition is 7.7%.

Take `CCOC(=O)c1sc(C)c2c1NC(C)(c1cccc3ccccc13)NC2=O` (stereo not given): the inhibition is 82% (active).

As to `CCOC(=O)c1cc2occc2n1CC(=O)N1CCN(C(=O)c2ccco2)CC1`, the inhibition was -4%.

For `Cc1cc(Oc2ccccc2)nc(N2CCOCC2)n1`, the inhibition was 94.5% (active).

Regarding `CCn1c(Cc2ccccc2)nnc1SCC(=O)Nc1ccccc1`, the inhibition was 74% (active).

Take `O=S(=O)(c1ccc(F)cc1)n1ccc(-c2cnc(-c3ccccc3)s2)n1`: the inhibition is 13.6%.

Consider `O=C1NC(c2cc3c(cc2Cl)OCO3)Oc2ccccc21` (stereo not given), for which the inhibition is 55.5% (active).

As for `Cn1nc(C(F)(F)F)c(C(=O)Nc2cccc(C(F)(F)F)c2)c1SCc1ccc(Cl)cc1`, the inhibition is 87.4% (active).

For `O=C(c1cccs1)N(C(=O)c1cccs1)c1ccccn1`, the inhibition was 23%.

As to `Cc1ccc(O)c(CNc2nc3ccccc3n2C)c1`, the inhibition was 39.6%.

On to `Cn1c(=NC(=O)CSCC(=O)N2CCCCC2)sc2ccccc21`, for which the inhibition is 73.6% (active).

As to `CN1CCN(Cc2nc3c(c(=O)n(C)c(=O)n3C)n2Cc2cccc3ccccc23)CC1`, the inhibition is -17.1%.

As for `N/C(=N\c1nc2ccccc2o1)NC(=O)C(Cc1ccccc1)N1C(=O)c2ccccc2C1=O` (stereo not given), the inhibition is 35.9%.

With `Cc1cccc(C(=O)Nc2nnc(Cc3c[nH]c4ccccc34)s2)c1`, the inhibition was 8.7%.

As for `CCCCOc1ccc(C(C)(O)CCN2CCOCC2)cc1` (stereo not given), the inhibition was -1.7%.

As to `CCOC(=O)C1C(=O)NC(N2CCN(c3ccccc3)CC2)=NC1c1ccco1` (stereo not given), the inhibition is 6.9%.

Regarding `CC(C)(C)n1nnnc1C(c1ccc(F)cc1)N1CCN(Cc2ccc3c(c2)OCO3)CC1` (stereo not given), the inhibition was 25.1%.

`Cc1onc(-c2c(Cl)cccc2Cl)c1C(=O)c1c[nH]c(C(=O)NC2CC2)c1`: the inhibition was 0.9%.

Consider `COc1ccc2[nH]c(C)c(CCN(Cc3cccs3)C(=S)Nc3ccccc3OC)c2c1`, for which the inhibition is 25.1%.

On to `CN(CCCNC(=O)CN1C(=O)CC(C)(C)S(=O)(=O)c2ccccc21)C1CCCCC1`, for which the inhibition is 9.9%.

Regarding `CCCn1c(SCC(=O)Nc2c(C)cccc2C)nnc1C(C)C`, the inhibition is 24.4%.

As for `CCN(CC)P(=O)(C(NC(=O)OC)C(F)(F)C(F)(F)C(F)(F)C(F)F)N(CC)CC` (stereo not given), the inhibition is 10%.

On to `CC(C)C(=O)N1CCN(c2nc(-c3ccccc3)c3c(c2C#N)CC(C)(C)OC3)CC1`, for which the inhibition was 95.4% (active).

On to `Cc1ccc(N(C(=O)CC2NC(=O)NC2=O)C2(C(=O)NC3CCCC3)CCCCC2)cc1` (stereo not given), for which the inhibition was -3.8%.

Take `O=S(N1CCCCCC1)C12CC3CC(CC(C3)C1)C2` (stereo not given): the inhibition is 77.6% (active).

`C#CCNc1nc(C(C)C)nc2c1nnn2Cc1ccccc1F`: the inhibition is 37.3%.

For `COc1ccc(-c2cn(-c3ccc(C)cc3)c(=O)n2CC(=O)Nc2ccc(OC)c(OC)c2)cc1`, the inhibition is 16.2%.

As to `Cc1c(C(=O)OCC(=O)N(CCC#N)c2ccccc2)oc2c1ccc1ccccc12`, the inhibition was 18.2%.

Take `O=C(Nc1ccc(Br)cc1)c1cccc(NC(=O)C2C3CC4OC(=O)C2C4C3)c1` (stereo not given): the inhibition is 24.6%.

Take `CCOC(=O)Cn1c(-c2cccnc2Cl)nc2ccccc21`: the inhibition is -2%.

For `C=CCNc1nc(C)nc(OC)n1`, the inhibition is -16.5%.

Regarding `C/C(=C\C(=O)c1ccc(Br)cc1)N1CCCCC1`, the inhibition is 7.2%.

On to `O=C(Nc1cccc2ccccc12)N1CCN(Cc2ccc3c(c2)OCO3)CC1`, for which the inhibition is 35.2%.

`CCOC(=O)C1CCN(C(=O)COc2cc(C)c(Br)c(C)c2)CC1`: the inhibition was 86.3% (active).

(Values after PubChem BioAssay AID778 (Sanford-Burnham Center for Chemical Genomics, 2007).)
